Laboratory results taken from PubChem BioAssay AID504400 (The Scripps Research Institute Molecular Screening Center, 2011).
A number with no mark means an inactive call. No rule for the calls is given here.

Test system: Imidazoline I2
Experiment: CYP450 and receptor off-target profile – biochemical, Ricerca HitProfilingScreen, selectivity assay for S1P4 agonist project, late-stage follow-up (AID 504400)
Settings: Ricerca radioligand binding/enzyme panel plus CYP450, Central, at 10 µM, hits give high values

SMILES: Clc1ccc(OCCOc2ccc(Br)nc2Br)c(Cl)c1
- inhibition: 9%
